Screening data (PubChem)
BAZ2B block: blocks human BAZ2B; Q9UIF8; AlphaScreen BAZ2B-H3K14Ac peptide displacement; Potency, µM (titrated, usually from 114 µM), most hits filed as inhibitors; 4.4% of 360,000 active; AID 504333; also: nearly all actives have a fitted effect of over 60% in size
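Multi-concentration screen (max 110 uM) measuring displacement of acetylated histone H3 peptide from BAZ2B by AlphaScreen, using 50 nM protein, 50 nM peptide and 10 ug/mL streptavidin donor plus Ni-chelate acceptor beads.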
Sfp inh: blocks B. subtilis Sfp PPTase activity. Q9F4F7. Biochemical Sfp PPTase activity, qHTS. Potency, µM, usual class: inhibitors. 3.5% of 310,000 active. AID 1490;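 also: the enzyme is Sfp with the accession as filed and its product quenches rhodamine fluorescence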
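Buffer: 50 mM Hepes-Na pH 7.6, 10 mM MgCl2, 0.01% Nonidet P-40, 0.01% BSA. Enzyme 15 nM, pre-exposed to compound 15 min; substrates then added and fluorescence change tracked over 30 min.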
HP1b chromo inh: blocks HP1-beta chromodomain binding to methylated histone tails. AlphaScreen HP1-beta / biotin-H3K9me3 peptide binding. 0.56% of 390,000 active. P83916. Potency, µM (highest dose often 114 µM), actives largely listed as inhibitors; also: nearly all actives have a fitted effect of over 70% in size
Target sequence (P83916 whole entry, looked up): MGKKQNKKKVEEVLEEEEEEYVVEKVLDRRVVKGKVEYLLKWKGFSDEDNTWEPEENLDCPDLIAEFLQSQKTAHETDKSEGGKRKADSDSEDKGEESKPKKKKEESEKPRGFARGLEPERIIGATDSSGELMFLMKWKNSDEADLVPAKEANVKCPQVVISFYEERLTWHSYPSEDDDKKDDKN
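AlphaScreen: HP1-beta (50 nM) preformed 30 min with biotin-H3(1-18)K9me3 peptide (50 nM) in PBS pH 7.4, 0.01% Tween-20. Compound added for 30 min at RT, then streptavidin donor/nickel chelate acceptor beads (10 ug/mL) for 30 min.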
G9a inh: G9a (human) methyltransferase inhibition; Q96KQ7; G9a H3K9 monomethylation, AlphaScreen, 2 h; Potency, µM (series often up to 102 µM), most hits filed as inhibitors; 8.8% of 350,000 active; AID 504332; also: nearly all actives have a fitted effect of over 75% in size
Target sequence (Q96KQ7 913-1193 limits assumed): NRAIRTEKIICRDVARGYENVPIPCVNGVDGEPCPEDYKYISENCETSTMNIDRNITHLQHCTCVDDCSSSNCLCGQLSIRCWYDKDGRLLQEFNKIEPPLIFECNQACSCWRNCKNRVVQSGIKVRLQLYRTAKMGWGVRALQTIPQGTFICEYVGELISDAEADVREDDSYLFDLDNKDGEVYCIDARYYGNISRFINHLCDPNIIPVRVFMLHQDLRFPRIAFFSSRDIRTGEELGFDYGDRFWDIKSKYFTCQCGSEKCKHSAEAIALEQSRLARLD
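Enzyme 20 nM + cpd, 15 min RT; add b-H3K9 pep 500 nM / SAM 20 uM; 2 h RT; anti-H3K9me1 Ab 0.5 ug/mL + SA donor / anti-rabbit acceptor beads 20 ug/mL each, 10 min; AlphaScreen read.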
JMJD2A Tudor inh: blocks the human JMJD2A Tudor domain | Potency, µM (highest dose often 114 µM), most hits filed as inhibitors | AlphaScreen JMJD2A-Tudor / H3K4me3 peptide binding | O75164 | 4.4% of 390,000 active; also: nearly all actives have a fitted effect of over 50% in size
L3MBTL1 inh: L3MBTL1 (human) inhibition. Q9Y468. AlphaScreen L3MBTL1–H3K9me1 peptide binding. Potency, µM (highest dose often 57.1 µM), hits mostly inhibitors. 0.66% of 230,000 active; also: nearly all actives have a fitted effect of over 60% in size
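L3MBTL1 50 nM + b-AHA-H3(1-15)K9me1 75 nM, 30 min RT; compound added, 30 min RT; streptavidin donor/Ni-chelate acceptor beads 10 ug/mL each final, 30 min RT dark; AlphaScreen read.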
A number is an active result; 0 = inactive; ? = inconclusive; - = no result given; ! = not confirmed by another sample; [ ] = remark or other dose. Most compounds without a hit are left out; they make up all but 12% or so of the library. Calls follow the shape of the dose curve; as a rule, active = well fitted curve in the direction sought with a large enough effect; inconclusive = small, poorly fitted or top-dose-only effect, or another doubt; inactive = no such curve, though single readings can be large; an effect the other way counts as inactive or inconclusive.

SMILES	BAZ2B block	Sfp inh	HP1b chromo inh	G9a inh	JMJD2A Tudor inh	L3MBTL1 inh
COc1cc(C(=O)N2C[C@H]3C[C@@H](C2)c2cccc(=O)n2C3)cc(OC)c1OC	0	0	0	0[12.7 µM]	0	-
Cc1ccc(NC(=O)c2cc(-c3ccccc3)n(CCCN3CCOCC3)c2C)cc1	?	0	?	?	0	0
C=CCN1C(=O)/C(=C/c2cccs2)C(=O)NC1=S	?	20µM	0	8.9µM	79µM	?
COc1cc(/C=C2/SC(=S)N(Cc3ccccc3)C2=O)ccc1OCC(=O)O	56µM	0	0	0[0.501 µM]	?	0[2.29 µM]
CC1CC(OP(O)(=S)c2ccc(N(C)C)cc2NC(=O)c2cccs2)CC(C)(C)C1 (configuration not stated)	50.1µM	10µM	?	3.98µM	56.2µM	-
NC1C=CC=C(C(=O)O)C1 (configuration not stated)	-	0	0	3.16µM	0	-
COc1ccc(C(=O)NC(=S)N2C[C@H]3C[C@H](C2)c2cccc(=O)n2C3)cc1OC	0	?	0	44.7µM	0	0
CCCOP(=O)(c1ccc(N(C)C)cc1)C(O)c1ccc(Cl)cc1Cl (configuration not stated)	0	0	0	0	?	-
C[C@@H]1Cc2c(Cl)cc(C(=O)N[C@@H](Cc3ccccc3)C(=O)O)c(O)c2C(=O)O1	-	0	-	0	-	-
Cc1cccc(-n2nc(C)c(C(=O)N3CCN(c4ccccc4)CC3)c2-n2cccc2)c1	?	-	0	0	?	-
C=C1C(O)C2OC3(CCC(/C=C/C(C)C4CC(C)=CC5(OC(CC(C)(O)C(=O)O)CCC5O)O4)O3)CCC2OC1C(O)CC(C)C1OC2(CCCCO2)CCC1C (configuration not stated)	-	0	-	0[2.33 µM]	-	-
CCN[C@]1(c2cccs2)CCCCC1=O	-	0	-	0[21.5 µM]	-	-
O=C1NCCOC(=O)[C@@H](Cc2ccc(F)cc2)CC/C=C/C[C@H]1CC(=O)N(CCO)Cc1ccccc1	-	-	0	-	0	0
C/C=C1/C[C@@H](C)[C@@](C)(O)C(=O)OCC2=CCN3CC[C@@H](OC1=O)[C@@H]23	-	0	0	-	0	-
CCN(CC)CCNC(=O)c1c(O)c2ccccc2n(Cc2ccccc2)c1=O	0	0	0	?	79.4µM	0
O=C1NC(=O)C(=Cc2ccc(Oc3ccc([N+](=O)[O-])cc3)cc2)C(=O)N1	0	20µM	0	35µM	56µM	?
Fc1ccc(CNCCc2c[nH]c3ccccc23)cc1	?	0	0	?	?	0
CC(C)COc1ccc(Cc2c(O)[nH]c(=S)[nH]c2=O)cc1	0	?	?	0[0.501 µM]	0	0[2.29 µM]
O=P(NS(=O)(=O)c1ccc(Br)cc1)(Oc1ccccc1)Oc1ccccc1	?	0	0	0[12.7 µM]	0	-
CCOc1ccccc1N=Cc1c(O)n(C)c(=O)n(C)c1=O	0	0	0	50.1µM	0	-
CCOc1ccc2nc(N=Nc3c(O)[nH]c(=S)[nH]c3=O)sc2c1	22.4µM	56.2µM	?	35.5µM	?	7.94µM
O=[As](O)(O)c1ccc(N=Nc2ccc(O)cc2)cc1	0	0	0	0	0	0
CCOC(=O)c1ccc(N=C(c2ccccc2)c2c(O)n(C)c(=O)n(C)c2=O)cc1	0	?	0	50.1µM	0	0
CCCN1CCc2cc(O)cc3c2C1Cc1ccc(O)c(O)c1-3 (configuration not stated)	-	35.5µM	-	0.316µM	-	-
O=c1[nH]c(=O)n(Cc2ccco2)c(O)c1C=NC1CC1	0	0	0	0	0	0
SMILES	BAZ2B block	Sfp inh	HP1b chromo inh	G9a inh	JMJD2A Tudor inh	L3MBTL1 inh
Cc1cc(Cc2c(O)[nH]c(=S)[nH]c2=O)ccc1OC(C)C	0	56µM	?	8.9µM	89µM	0
CC(=O)Oc1ccc2c3c1OC1[C@@H](OC(C)=O)C=C[C@H]4[C@H](C2)N(C)CC[C@]314 (some centres not stated)	-	0	-	0[12.7 µM]	-	-
O=C1C(Cl)=CC(=Nc2ccc(O)cc2)C=C1Cl	31.6µM	?	14.1µM	?	44.7µM	0
O=P(NS(=O)(=O)c1ccccc1)(Oc1ccccc1)Oc1ccccc1	0	0	0	56.2µM	?	-
O=C1CC2(CCCC2)CC(=O)N1CCCCN1CCN(c2ncccn2)CC1	0	0	0	12.6µM!	0	0
CCCOc1ccc(C(=O)NC(=S)N2C[C@H]3C[C@H](C2)c2cccc(=O)n2C3)cc1	0	44.7µM	0	11.2µM	?	0
COc1ccc(C2C=C(c3ccccc3)Nc3nc(NC(=O)/C=C/c4ccccc4Cl)nn32)cc1 (configuration not stated)	0	-	0	?	0	-
Cc1ccc(-c2n[nH]c(=S)n2-c2ccccc2)cc1	0	79µM	0	1.3µM	20µM	0
CN(C)C1C(=O)C(C(N)=O)=C(O)[C@@]2(O)C(=O)C3=C(O)c4c(O)cccc4[C@](C)(O)C3C(O)C12 (some centres not stated)	-	0	-	?	-	-
CC12CC[C@H]3[C@@H](CCC4(O)C[C@H](O)CCC34/C=N/NC(=O)c3ccc(O)cc3)C1(O)CCC2C1=CC(=O)OC1 (some centres not stated)	0	0	0	-	0	-
CCOc1ccc2nc(NC(=O)c3cccn(Cc4ccccc4C)c3=O)sc2c1	0	-	0	0	0	-
COc1ccccc1N1CCN(Cc2ccc(Br)cc2)CC1	?	?	0	?	0	0[2.29 µM]
CC(C)C[C@H]1CNC(=S)N1CC1CCN(CC2CCC(C(C)(C)C)CC2)CC1 (some centres not stated)	-	-	0	-	0	-
CC(C)Cc1[nH]c(=O)c(C#N)c2c1CCC2	0	0	0	0	0	0
NS(=O)(=O)c1cc(C(=O)OCC(=O)Nc2ccc3[nH]c(=O)[nH]c3c2)ccc1Cl	0	-	0	1.41µM	0	0
Cc1cc(C(=O)C[N+]23CCN(CC2)CC3)c(C)n1-c1ccc(Br)cc1	79µM	0	0	?	0	-
Cc1cccc(N2CCN(C(=O)c3ccc(CNc4c(N5CCC(C)CC5)c(=O)c4=O)cc3)CC2)c1C	?	0	0	0	0	-
CN1C(=O)N(C)C(=O)C2(Cc3c(nc4ccccn4c3=O)N3CCC(Cc4ccccc4)CC32)C1=O (configuration not stated)	0	0	-	0	-	0
NC(Cc1nc2ccccc2[nH]1)c1ccc(Cl)cc1 (configuration not stated)	0	0	0	40µM	0	0
COc1cc(OC2CCN(C(C)=O)CC2)ccc1C(=O)N1CCC(N2C(=O)OCc3ccccc32)CC1	-	0	-	0	-	-
COc1ccc(-c2nc(CN3C(=O)CN=C(c4ccccc4)c4ccccc43)c(C)o2)cc1OC	?	-	0	0	0	-
COC(=O)[C@@]1(Cc2ccc(F)cc2)[C@H]2c3cc(C(=O)N(C)C)[nH]c3C[C@H]2CN1C(=O)c1ccccc1	50.1µM	0	0	?	0	0
